Data from the supplement of paper PMC11732987, “Enantioselective OTUD7B fragment discovery through chemoproteomics screening and high-throughput optimisation” (Communications Chemistry, 2025).

Assays:
Experiment in all cases: log2 ratio of Biotin-Ahx-Ub-VS probe labelling (fragment/DMSO); higher = less target engagement (more negative = stronger competition), active = hit call of the paper (q ≤ 0.05, log2 ratio ≤ -1)
Conditions in all cases: compound concentration: 200 uM; treatment time: 3 h
USP19 = molecular target: T1, USP19 (UniProt O94966)
T1 sequence (whole entry): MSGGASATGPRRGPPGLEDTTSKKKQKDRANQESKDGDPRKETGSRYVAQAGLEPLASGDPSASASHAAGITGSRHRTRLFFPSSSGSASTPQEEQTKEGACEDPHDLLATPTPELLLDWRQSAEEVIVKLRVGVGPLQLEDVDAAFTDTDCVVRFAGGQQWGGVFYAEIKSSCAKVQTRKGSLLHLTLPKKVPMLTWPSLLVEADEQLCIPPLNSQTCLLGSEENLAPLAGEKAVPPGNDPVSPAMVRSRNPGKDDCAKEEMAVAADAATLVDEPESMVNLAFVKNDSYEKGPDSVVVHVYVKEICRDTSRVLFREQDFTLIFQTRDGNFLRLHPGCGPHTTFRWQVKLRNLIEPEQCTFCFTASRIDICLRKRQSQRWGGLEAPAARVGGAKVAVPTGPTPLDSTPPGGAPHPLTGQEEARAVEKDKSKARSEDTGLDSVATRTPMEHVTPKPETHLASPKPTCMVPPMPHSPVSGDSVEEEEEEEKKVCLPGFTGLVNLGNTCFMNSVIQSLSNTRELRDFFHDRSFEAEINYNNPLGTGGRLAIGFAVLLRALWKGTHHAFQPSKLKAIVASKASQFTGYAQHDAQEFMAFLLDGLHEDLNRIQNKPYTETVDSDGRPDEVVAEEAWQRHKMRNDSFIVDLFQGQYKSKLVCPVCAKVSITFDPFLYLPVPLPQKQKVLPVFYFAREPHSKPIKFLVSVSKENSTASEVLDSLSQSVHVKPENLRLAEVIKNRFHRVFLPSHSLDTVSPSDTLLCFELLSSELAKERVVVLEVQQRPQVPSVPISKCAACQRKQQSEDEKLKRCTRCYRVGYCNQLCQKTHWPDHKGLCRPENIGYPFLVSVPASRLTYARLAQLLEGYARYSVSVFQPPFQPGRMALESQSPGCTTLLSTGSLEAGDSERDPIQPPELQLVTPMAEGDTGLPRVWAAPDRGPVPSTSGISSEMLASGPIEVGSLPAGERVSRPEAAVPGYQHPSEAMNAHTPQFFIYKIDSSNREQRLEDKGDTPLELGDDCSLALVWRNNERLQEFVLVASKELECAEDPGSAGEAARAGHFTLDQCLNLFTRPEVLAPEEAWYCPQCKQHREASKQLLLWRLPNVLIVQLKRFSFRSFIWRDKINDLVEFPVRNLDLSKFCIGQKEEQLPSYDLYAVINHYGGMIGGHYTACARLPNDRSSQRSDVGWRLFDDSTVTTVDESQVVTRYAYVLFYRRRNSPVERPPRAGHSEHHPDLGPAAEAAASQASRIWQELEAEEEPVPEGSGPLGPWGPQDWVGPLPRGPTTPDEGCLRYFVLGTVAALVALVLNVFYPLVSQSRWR
Outline: (§1)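 HEK293T lysate (495 µg per sample, in Tris/CHAPS/IGEPAL buffer with protease inhibitors) was exposed in triplicate for 3 h to fragment at 200 µM or to vehicle, then to Biotin-Ahx-Ub-VS at 0.5 µM final for 1 h. Labelled DUBs were enriched on NeutrAvidin, digested with LysC and trypsin, and analysed by diaPASEF LC-MS/MS. Spectronaut label-free quantities were normalised to the global median, and values are average log2 ratios of fragment over vehicle from an unpaired t-test. Only proteins with ≥2 unique peptides were used.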

USP22 = molecular target: T2, USP22 (UniProt Q9UPT9)
T2 sequence (whole entry): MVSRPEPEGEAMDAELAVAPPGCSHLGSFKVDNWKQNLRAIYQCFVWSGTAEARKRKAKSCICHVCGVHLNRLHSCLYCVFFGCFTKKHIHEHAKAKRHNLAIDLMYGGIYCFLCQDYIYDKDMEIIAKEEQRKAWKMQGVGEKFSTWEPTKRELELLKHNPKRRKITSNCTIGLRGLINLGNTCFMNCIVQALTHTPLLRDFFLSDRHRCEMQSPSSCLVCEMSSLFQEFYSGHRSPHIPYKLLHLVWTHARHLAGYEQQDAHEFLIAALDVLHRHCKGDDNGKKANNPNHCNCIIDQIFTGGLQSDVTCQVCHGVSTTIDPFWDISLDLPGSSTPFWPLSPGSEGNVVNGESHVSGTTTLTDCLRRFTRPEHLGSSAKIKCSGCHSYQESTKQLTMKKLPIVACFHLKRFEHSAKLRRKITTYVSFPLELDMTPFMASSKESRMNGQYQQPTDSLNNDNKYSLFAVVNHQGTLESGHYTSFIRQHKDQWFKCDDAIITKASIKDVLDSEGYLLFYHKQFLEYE
Outline: as §1

USP24 = USP24 (UniProt Q9UPU5)
Outline: as §1

USP25 = molecular target: T3, USP25 (UniProt Q9UHP3)
T3 sequence (whole entry): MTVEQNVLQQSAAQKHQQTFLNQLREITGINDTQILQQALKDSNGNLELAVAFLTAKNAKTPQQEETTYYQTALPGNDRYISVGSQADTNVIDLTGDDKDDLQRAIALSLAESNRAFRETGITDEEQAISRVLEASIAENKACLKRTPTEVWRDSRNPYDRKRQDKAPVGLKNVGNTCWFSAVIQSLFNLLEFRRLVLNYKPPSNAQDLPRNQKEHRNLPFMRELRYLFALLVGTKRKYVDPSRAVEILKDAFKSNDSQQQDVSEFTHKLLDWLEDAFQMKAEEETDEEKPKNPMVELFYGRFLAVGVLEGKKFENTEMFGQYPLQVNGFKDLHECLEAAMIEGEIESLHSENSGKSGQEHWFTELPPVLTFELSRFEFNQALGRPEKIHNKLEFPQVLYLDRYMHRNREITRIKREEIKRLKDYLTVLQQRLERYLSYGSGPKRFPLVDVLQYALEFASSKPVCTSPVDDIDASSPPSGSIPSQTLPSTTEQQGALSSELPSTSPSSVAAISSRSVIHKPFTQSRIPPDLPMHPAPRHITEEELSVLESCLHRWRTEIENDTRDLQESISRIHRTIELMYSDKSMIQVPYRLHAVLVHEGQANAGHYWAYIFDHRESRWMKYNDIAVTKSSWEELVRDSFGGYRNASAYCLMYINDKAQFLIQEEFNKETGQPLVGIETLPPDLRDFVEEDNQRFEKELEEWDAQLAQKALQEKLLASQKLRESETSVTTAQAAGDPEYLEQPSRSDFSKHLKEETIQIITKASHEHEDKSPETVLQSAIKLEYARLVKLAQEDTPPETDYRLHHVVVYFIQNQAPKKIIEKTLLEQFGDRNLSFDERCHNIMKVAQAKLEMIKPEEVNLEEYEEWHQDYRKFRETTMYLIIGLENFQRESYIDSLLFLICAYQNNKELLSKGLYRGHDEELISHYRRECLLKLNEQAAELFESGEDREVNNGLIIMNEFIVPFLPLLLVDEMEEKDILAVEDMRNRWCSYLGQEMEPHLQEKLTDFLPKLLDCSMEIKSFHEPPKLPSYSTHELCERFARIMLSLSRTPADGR
Outline: as §1

USP28 = molecular target: T4, USP28 (UniProt Q96RU2)
T4 sequence (whole entry): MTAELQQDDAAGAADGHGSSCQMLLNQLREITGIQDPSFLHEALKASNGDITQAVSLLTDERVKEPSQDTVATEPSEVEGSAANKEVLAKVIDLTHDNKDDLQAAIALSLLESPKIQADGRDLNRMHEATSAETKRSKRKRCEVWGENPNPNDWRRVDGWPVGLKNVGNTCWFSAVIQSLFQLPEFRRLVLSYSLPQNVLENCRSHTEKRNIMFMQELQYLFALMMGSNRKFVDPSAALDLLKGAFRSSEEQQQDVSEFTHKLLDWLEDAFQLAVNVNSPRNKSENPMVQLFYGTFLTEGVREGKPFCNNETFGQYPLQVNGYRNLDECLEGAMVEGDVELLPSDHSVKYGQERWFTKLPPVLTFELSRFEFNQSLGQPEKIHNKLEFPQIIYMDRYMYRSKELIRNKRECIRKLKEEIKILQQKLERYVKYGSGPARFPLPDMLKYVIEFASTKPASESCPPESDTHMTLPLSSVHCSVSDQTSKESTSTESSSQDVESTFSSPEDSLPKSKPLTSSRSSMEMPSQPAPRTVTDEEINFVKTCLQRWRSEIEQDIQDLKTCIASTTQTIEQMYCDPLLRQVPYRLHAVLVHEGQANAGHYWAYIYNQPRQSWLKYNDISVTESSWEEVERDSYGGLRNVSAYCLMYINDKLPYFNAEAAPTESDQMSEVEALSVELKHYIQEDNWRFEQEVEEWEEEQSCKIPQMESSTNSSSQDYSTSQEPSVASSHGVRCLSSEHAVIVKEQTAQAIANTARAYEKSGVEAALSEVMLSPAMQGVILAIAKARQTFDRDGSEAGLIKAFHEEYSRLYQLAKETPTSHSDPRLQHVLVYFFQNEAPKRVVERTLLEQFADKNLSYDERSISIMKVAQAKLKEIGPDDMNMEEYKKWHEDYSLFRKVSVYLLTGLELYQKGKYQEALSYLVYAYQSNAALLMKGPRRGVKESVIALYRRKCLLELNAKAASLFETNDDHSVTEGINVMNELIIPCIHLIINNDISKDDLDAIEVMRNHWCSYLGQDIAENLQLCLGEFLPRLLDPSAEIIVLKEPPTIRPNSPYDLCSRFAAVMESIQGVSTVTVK
Outline: as §1

Measured: log2 ratio of Biotin-Ahx-Ub-VS probe labelling

USP24, sequence (Q9UPU5 whole entry): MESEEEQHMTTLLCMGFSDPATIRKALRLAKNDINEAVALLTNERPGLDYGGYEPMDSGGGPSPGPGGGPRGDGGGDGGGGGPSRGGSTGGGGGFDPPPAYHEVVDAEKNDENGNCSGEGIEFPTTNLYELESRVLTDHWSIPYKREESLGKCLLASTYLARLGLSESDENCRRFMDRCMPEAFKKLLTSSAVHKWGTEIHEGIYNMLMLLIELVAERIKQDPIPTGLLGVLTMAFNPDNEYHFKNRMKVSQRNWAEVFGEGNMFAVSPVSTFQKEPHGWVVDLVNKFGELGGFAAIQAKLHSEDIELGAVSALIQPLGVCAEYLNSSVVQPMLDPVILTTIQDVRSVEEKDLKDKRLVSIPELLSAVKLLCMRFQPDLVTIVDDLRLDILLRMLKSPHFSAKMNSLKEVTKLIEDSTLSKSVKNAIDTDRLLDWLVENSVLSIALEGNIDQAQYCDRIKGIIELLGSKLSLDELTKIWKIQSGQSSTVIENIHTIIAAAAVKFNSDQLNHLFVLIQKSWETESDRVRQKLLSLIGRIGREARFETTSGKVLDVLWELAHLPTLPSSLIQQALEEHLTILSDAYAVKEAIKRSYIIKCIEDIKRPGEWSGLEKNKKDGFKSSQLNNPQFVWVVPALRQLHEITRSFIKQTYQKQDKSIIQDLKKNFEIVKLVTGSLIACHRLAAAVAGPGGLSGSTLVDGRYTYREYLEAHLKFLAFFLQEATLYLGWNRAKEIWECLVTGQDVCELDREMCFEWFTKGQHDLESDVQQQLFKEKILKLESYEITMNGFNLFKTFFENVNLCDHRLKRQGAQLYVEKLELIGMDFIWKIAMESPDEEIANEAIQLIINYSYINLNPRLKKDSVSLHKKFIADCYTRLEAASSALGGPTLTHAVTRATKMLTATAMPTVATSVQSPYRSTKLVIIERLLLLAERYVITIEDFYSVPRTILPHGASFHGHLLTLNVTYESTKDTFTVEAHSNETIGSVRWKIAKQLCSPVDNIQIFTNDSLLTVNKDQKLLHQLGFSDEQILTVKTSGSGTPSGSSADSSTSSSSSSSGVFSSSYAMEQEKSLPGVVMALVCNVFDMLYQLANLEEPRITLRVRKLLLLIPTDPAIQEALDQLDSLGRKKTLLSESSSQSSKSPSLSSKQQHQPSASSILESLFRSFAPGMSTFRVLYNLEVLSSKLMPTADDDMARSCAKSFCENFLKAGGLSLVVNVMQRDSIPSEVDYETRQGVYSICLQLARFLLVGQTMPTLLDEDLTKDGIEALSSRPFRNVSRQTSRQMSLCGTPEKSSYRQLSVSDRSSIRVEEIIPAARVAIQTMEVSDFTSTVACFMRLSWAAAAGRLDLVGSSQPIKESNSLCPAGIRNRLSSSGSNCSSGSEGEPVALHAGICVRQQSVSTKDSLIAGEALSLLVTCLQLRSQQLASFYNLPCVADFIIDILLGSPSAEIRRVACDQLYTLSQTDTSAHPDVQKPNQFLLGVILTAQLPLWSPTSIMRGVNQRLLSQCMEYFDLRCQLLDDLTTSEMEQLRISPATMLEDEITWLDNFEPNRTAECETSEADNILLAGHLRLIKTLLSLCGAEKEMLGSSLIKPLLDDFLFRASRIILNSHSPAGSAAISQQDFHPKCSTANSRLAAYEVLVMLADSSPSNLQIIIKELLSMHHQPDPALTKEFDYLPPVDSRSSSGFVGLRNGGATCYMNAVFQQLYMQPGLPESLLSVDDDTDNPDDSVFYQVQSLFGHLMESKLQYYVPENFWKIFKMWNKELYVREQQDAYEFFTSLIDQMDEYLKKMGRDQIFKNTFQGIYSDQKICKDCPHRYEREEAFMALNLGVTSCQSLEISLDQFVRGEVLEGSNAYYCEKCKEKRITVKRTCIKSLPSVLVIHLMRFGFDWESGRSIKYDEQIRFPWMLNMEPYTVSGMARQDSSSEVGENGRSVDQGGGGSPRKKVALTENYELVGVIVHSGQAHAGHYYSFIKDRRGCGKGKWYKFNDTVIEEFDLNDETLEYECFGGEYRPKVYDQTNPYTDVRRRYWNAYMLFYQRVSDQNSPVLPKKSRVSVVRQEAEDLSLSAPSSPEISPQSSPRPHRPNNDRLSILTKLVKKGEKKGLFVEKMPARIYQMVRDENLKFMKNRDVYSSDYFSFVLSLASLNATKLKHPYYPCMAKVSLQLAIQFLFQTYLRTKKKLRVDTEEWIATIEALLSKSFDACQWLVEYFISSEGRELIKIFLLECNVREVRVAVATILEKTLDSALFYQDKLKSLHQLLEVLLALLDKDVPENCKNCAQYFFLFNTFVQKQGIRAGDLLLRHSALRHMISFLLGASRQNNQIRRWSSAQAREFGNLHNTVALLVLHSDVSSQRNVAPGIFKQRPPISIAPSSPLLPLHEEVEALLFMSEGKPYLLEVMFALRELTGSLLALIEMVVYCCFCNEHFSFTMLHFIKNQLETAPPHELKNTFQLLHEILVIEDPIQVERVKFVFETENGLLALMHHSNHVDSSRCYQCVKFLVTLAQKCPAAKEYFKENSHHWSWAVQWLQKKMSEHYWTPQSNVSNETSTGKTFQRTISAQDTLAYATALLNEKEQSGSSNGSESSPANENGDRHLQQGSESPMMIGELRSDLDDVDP

CC(NC(=O)CCl)c1cc2n(n1)CCCC2.Cl (stereo not given)
inactive: USP19 -0.153 | USP22 0.0191 | USP24 -0.262 | USP25 -0.378 | USP28 -0.582
